Test results as given in PubChem BioAssay (NCATS).
Results filed as inconclusive are left out. Active and inactive are the calls of the source. The call rests on the fitted dose curve; in most records, active means well fitted activation curve with a large enough effect; inconclusive means small, poorly fitted or top-dose-only effect; inactive means no such curve, though single readings can be large or run the other way.

Molecular target: D(1A) dopamine receptor (Homo sapiens) (UniProt P21728)
Assay: HTS Assay for Allosteric Agonists of the Human D1 Dopamine Receptor: Primary Screen for Potentiators (AID 488982); on activity, positive = potentiation: 0% is about no effect
Details: HEK293 T-REx D1 inducible cells, calcium flux, kinetic fluorescence; series mostly up to 8.37 µM; activity, positive = potentiation: at the top concentration
In short: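 Tetracycline-induced HEK293 T-REx cells force-coupled to calcium signalling were incubated overnight at 30 C and dye-loaded at room temperature. Calcium flux over 180 s after compound addition flagged agonists; a further 180 s read after EC20 dopamine flagged potentiators.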
Potency means the concentration at half of the fitted maximal effect.

Chain of D(1A) dopamine receptor (Homo sapiens) (P21728 whole entry, looked up): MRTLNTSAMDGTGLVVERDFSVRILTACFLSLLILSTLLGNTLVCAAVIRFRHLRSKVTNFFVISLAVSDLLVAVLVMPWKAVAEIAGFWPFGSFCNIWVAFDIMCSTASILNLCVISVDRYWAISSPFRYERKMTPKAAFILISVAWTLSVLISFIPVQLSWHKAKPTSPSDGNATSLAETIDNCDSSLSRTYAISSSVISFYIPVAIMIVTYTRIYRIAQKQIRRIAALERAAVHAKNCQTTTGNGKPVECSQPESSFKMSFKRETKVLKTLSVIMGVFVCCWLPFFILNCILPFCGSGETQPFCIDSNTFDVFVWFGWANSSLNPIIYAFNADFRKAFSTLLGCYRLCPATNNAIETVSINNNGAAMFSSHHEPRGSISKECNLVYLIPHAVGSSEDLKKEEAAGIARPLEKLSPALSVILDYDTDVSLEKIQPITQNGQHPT

Row | SMILES | activity, positive = potentiation | Potency
1 | Nc1nc(SCc2ccc([N+](=O)[O-])cc2)c2ncn([C@@H]3O[C@H](CO)[C@@H](O)[C@H]3O)c2n1 | -11.8% (inactive) | 
2 | CC(C)NCC(O)COc1cccc2ccccc12 (stereo not given) | 6.68% (inactive) | 
3 | Fc1ccc(C(OCCCc2cnc[nH]2)c2ccc(F)cc2)cc1 | -68.5% (inactive) | 
4 | O=C(O)CC1CCCc2ccccc2C1O (stereo not given) | 24.4% (inactive) | 
5 | CCCCCC(O)c1cccc(OCc2ccc3ccccc3n2)c1 (stereo not given) | -1.76% (inactive) | 
6 | CC1OC1P(=O)(O)O (stereo not given) | -2.84% (inactive) | 
7 | NC(=O)C1=CN(C2OC(COP(=O)(O)OP(=O)(O)OC[C@H]3O[C@@H](n4cnc5c(N)ncnc54)[C@H](OP(=O)(O)O)[C@@H]3O)C(O)C2O)C=CC1 (stereo not given in full) | -4.66% (inactive) | 
8 | NCCSSCCN | 1.73% (inactive) | 
9 | CC(N)C(=O)OC(C)(C)Cc1ccc(Cl)cc1 (stereo not given) | 20.6% (inactive) | 
10 | CCOC(=O)N1CCN(/[N+]([O-])=N/Oc2ccc([N+](=O)[O-])cc2[N+](=O)[O-])CC1 | -11% (inactive) | 
11 | NCCCCCCCCCCN | 18.4% (inactive) | 
12 | COc1ccccc1N1CCN(CCN(C(=O)c2ccc(I)cc2)c2ccccn2)CC1 | -108% (inactive) | 
13 | O=C(O)CCCC[C@@H]1CCSS1 | 21.6% (inactive) | 
14 | NCC1OC(O[C@H]2[C@H](O)[C@@H](OC3C(O)C(N)CC(N)C3OC3OC(CO)C(O)C(O)C3N)O[C@@H]2CO)C(N)C(O)C1O (stereo not given in full) | 13.4% (inactive) | 
15 | O=C(CCCCCN1CCN(c2ccccc2-c2ccccc2)CC1)NC1CCCc2ccccc21 (stereo not given) | -103% (inactive) | 
16 | CC(=O)N[C@H](C(=O)O)C(C)(C)SN=O | 20.7% (inactive) | 
17 | CN1C2CCC1CC(OC(=O)C(O)c1ccccc1)C2 (stereo not given) | 18.9% (inactive) | 
18 | CC[C@@H](C)[C@H]1O[C@]2(CC[C@H]1C)C[C@@H]1C[C@@H](CC=C(C)[C@@H](O[C@H]3C[C@H](OC)[C@@H](O[C@H]4C[C@H](OC)[C@@H](O)[C@H](C)O4)[C@H](C)O3)[C@@H](C)C=CC=C3CO[C@@H]4[C@H](O)C(C)=C[C@@H](C(=O)O1)[C@]34O)O2 |  | 2.06 µM (active)
19 | NC[C@@H]1O[C@H](C23CC4CC(CC(C4)C2)C3)Cc2c1ccc(O)c2O | -59.4% (inactive) | 
20 | CCN(CC)c1ncnc2c1ncn2[C@@H]1O[C@H](COP(=O)(O)OP(=O)(O)C(Br)(Br)P(=O)(O)O)[C@@H](O)[C@H]1O | -9.1% (inactive) | 
21 | Cn1ncc(S(=O)(=O)Cc2ccccc2)c(Br)c1=O | 27.3% (inactive) | 
22 | N#C/C(=C\c1ccc(O)c(O)c1)C(=O)NCc1ccccc1 | 32.9% (inactive) | 
23 | N#C/C(=C\c1c[nH]c2ccccc12)C(=O)c1ccc(O)c(O)c1 | 18.9% (inactive) | 
24 | O=C(O)[C@@H]1C[C@H](C(=O)O)N1 | 9.74% (inactive) | 
25 | C=C[C@H]1CN2CC[C@@H]1C[C@@H]2[C@@H](O)c1ccnc2ccc(OC)cc12 | -34.3% (inactive) | 
